Assay results from PubChem BioAssay (NCI).
Compounds without any hit were thinned out: in the full panel of roughly 83,000, 20% have a hit.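 Interpretation: 100, growth as untreated; towards 0, rising growth inhibition; 0, no net growth; 0 to -100, cell death. Compounds scoring below 10 were considered active.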 The source made the active and inactive calls.

Test system: SK-MEL-5 melanoma
Experiment: NCI-60 one-dose screen, 48 h (100 = growth as untreated, 0 = no growth, -100 = all killed)
Conditions: 10 µM

| SMILES | growth |
| --- | --- |
| CNc1nc(NC)c2cn[nH]c2n1 | 97.8% (inactive) |
| O=C(CN1CCNCC1)N1CCOCC1 | 110% (inactive) |
| CC1CCC2C(C)(C)C3CC12CC1OC13C (stereo unspecified) | 96.9% (inactive) |
| COc1cc(OC)c2ccc(=O)oc2c1 | 107% (inactive) |
| Cc1nc2c(ccc3ccccc32)s1 | 112% (inactive) |
| CC(=O)OCC1OC(OC2=C(CC=C(C)C)C(=O)c3ccccc3C2=O)C(OC(C)=O)C(OC(C)=O)C1OC(C)=O (stereo unspecified) | 4.66% (active) |
| O=S(=O)(O)CC(O)CN1CCN(CCO)CC1 (stereo unspecified) | 107% (inactive) |
| Cc1cc(OCCO)cc(C)c1Cl | 112% (inactive) |
| CC1Cc2ccccc2O1 (stereo unspecified) | 108% (inactive) |
| O=c1cc(-c2ccccc2)oc2c1ccc1ccccc12 | 79.6% (inactive) |
| CCOC(=O)C1=C(C)NC(=O)NC1c1cccs1 (stereo unspecified) | 104% (inactive) |
| CC(=O)c1ccc(C)c(N)c1 | 110% (inactive) |
| COc1ccc(/C=C/c2cccc[n+]2C)cc1 | 105% (inactive) |
| NC(=S)NN=C1CCCC1 | 97.8% (inactive) |
| CCN(CC)c1ccc2nc3ccc(=[N+](CC)CC)cc-3oc2c1 | -53.4% (active) |
| CCCC(=O)Nc1ccc2c(c1)CN1C(=O)c3ccccc3C1=N2 | 98.5% (inactive) |
| O=C(O)CCCC(=O)O | 102% (inactive) |
| O=[N+]([O-])c1ccc(/C=C/C=C/c2ccccc2)c(Cl)c1 | 101% (inactive) |
| N#Cc1c(N)sc(=S)c2c1CCCC2 | 114% (inactive) |
| CCCCCCCCOC(=O)c1ccccn1 | 104% (inactive) |
| CCN(CC)C(=O)/C=C(/C)c1ccccc1 | 90.1% (inactive) |
